Methyltransferases: Primary Screen for Target Class Profiling of Small Molecule Inhibitors of Methyltransferases; purified enzyme, MTase-Glo SAH luminescence; hits give low values; calls only at 40 µM; 25,000 tested, 3.9% active; call rule not given here
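Each enzyme was reacted with SAM and its substrate, with compounds tested once at 40 uM; SAH formed was read by MTase-Glo luminescence.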
Active calls of the source: *; i = inactive; + = active, no number; ! = not active in a repeat. This excerpt belongs to a sample that is enriched for hits. % is scaled to controls: 0 for no effect and ±100 for the full control effect.

SMILES	Methyltransferases
COc1ccc(CNC(=O)Cn2ccc3cc(S(=O)(=O)N4CCCC4)ccc32)c(OC)c1	i
NCC1CCN(c2nccc(-c3ccc4ccccc4c3)n2)CC1	i
Cc1ccc(CNC(=O)C2(C)Cn3c(nc4ccccc43)C(=O)N2Cc2cccc(C)c2)cc1 (centres undefined)	i
CCOC(=O)c1cc2n(n1)CC(C)(C(=O)NC1CCCC1)N(c1cccc(Cl)c1C)C2=O (centres undefined)	i
CC1(C(=O)NC2CCCCCC2)Cn2c(ccc2-c2ccco2)C(=O)N1Cc1ccc(Cl)cc1 (centres undefined)	i
COc1ccc(CNC(=O)CCC2CCCN(C(=O)CCN3CCCCO3)C2)c(OC)c1 (centres undefined)	i
CCOCCCN1C(=O)c2cc3ccccc3n2CC1(C)C(=O)NC1CCCC1 (centres undefined)	i
Cc1ccc(C(=O)Cn2nc3n(C(C)C)c(=O)c4ccc(C(=O)NC5CCCCC5)cc4n3c2=O)cc1	i
Cc1ccc(Cn2c(=O)c3ccc(C(=O)NC(C)C)cc3n3c(=O)n(Cc4ccccc4Cl)nc23)cc1	i
CC(C)Cn1c(=O)c2ccccc2n2c(SCC(=O)Nc3ccc(C(C)C)cc3)nnc12	i
CCCN1C(=O)c2c(C(=O)Nc3cc(F)ccc3F)ncn2CC1(C)C(=O)NCc1ccc(C)cc1 (centres undefined)	i
O=C(CCc1nnc2n(Cc3ccccc3Cl)c(=O)c3ccccc3n12)N1CCN(C2CCCCC2)CC1	i
Cc1ccc(Cn2c(=O)c3ccc(C(=O)NCC(C)C)cc3n3c(=O)n(CC(=O)NC(C)(C)C)nc23)cc1	i
Cc1ccn(-c2cc(Cl)ccc2[C@@H](Oc2cc(-c3ccc(C[C@H](N)C(=O)O)cc3)nc(N)n2)C(F)(F)F)n1	+
CC(C)CCNC(=O)C1(C)Cn2nc(C(=O)NC3CCCC3)cc2C(=O)N1C (centres undefined)	i
CC(C)c1ccc(NC(=O)Cn2c(=O)oc3cc(S(=O)(=O)NCc4ccccc4)ccc32)cc1	+
Cc1ccc(Cn2nc3n(Cc4ccccc4)c(=O)c4ccc(C(=O)NCC(C)C)cc4n3c2=O)cc1	i
CCOC(=O)c1cc2n(n1)CC(C)(C(=O)NCc1ccc(C)cc1)N(CCc1cccs1)C2=O (centres undefined)	i
CC(C)NC(=O)c1ccc2c(=O)n(C(C)C)c3nn(CC(=O)Nc4cccc(Cl)c4)c(=O)n3c2c1	i
COc1ccc(CNC(=O)c2sc(=S)n3c2[nH]c(=O)c2cc4c(cc23)OCO4)cc1	i
CC1=CC(=O)CC(C)(C)C1CCC(C)O[C@@H]1O[C@H](CO[C@@H]2OC[C@@H](O)[C@H](O)[C@H]2O)[C@@H](O)[C@H](O)[C@H]1O (some centres undefined)	+
Cc1cnc(Nc2ccc(CN3CCOCC3)cc2)nc1Nc1cccc(S(=O)(=O)NC(C)(C)C)c1	+
CC(C)Cn1c(=O)c2ccc(C(=O)NC3CCCCC3)cc2n2c(=O)n(Cc3ccc(F)cc3)nc12	i
O=C(CSc1nnc2n(Cc3ccc(F)cc3)c(=O)c3ccccc3n12)NCc1ccccc1	i
CC(C)CCN1C[C@@H]2C[C@H]1C(=O)N(Cc1cccnc1)c1ccccc1O2	i
SMILES	Methyltransferases
COc1cccc(-c2ccc([C@@H](Oc3cc(-c4ccc(C[C@H](N)C(=O)O)cc4)nc(N)n3)C(F)(F)F)cc2)c1	i
CCCNC(=O)Cn1nc2nc(Nc3ccc(F)cc3)ccn2c1=O	i
O=C(CCn1ccc2cc(S(=O)(=O)N3CCCC3)ccc21)NCCc1ccc(Cl)cc1	i
CC1(C)CC[C@]2(C(=O)O[C@@H]3O[C@H](CO)[C@@H](O)[C@H](O)[C@H]3O)CC[C@]3(C)C(=CCC4[C@@]5(C)C[C@@H](O)[C@H](O)C(C)(C)C5CC[C@]43C)C2[C@@H]1O (some centres undefined)	+
CCCCN1C(=O)c2cc(C(=O)Nc3ccc(C)cc3C)nn2CC1(C)C(=O)NC1CCCC1 (centres undefined)	i
CCCCN1C(=O)c2cc3ccc(OC)cc3n2CC1(C)C(=O)NC1CCCC1 (centres undefined)	i
Cc1cc2c(cc1Cl)N(C(=O)Nc1ccnc3ccccc13)CC2	+
C[C@@H]1O[C@@H](O[C@H]2[C@@H]3C=CO[C@@H](O[C@@H]4O[C@H](CO)[C@@H](O)[C@H](O)[C@H]4O)[C@@H]3[C@@]3(CO)O[C@@H]23)[C@H](O)[C@H](OC(=O)/C=C/c2ccccc2)[C@H]1O	i
Cc1cccc(Nc2nc(-c3ccncc3)cs2)c1	+
CC(C)OCCCN1C(=O)c2ccc(-c3ccco3)n2CC1(C)C(=O)NC1CCCCCCC1 (centres undefined)	i
COc1ccc(Cl)cc1S(=O)(=O)NCCn1c(-c2ccc(F)cc2)nc2ccccc21	i
CN1CCc2c(n(Cc3ccc(C(=O)NO)cc3)c3ccccc23)C1	+
O=S(=O)(NCc1cccnc1-c1ccc(F)cc1)c1ccc(F)cc1	i
CC(C)Cn1c(=O)c2cc(F)ccc2n2c(SCC(=O)NCc3ccccc3)nnc12	i
O=C1CCN(Cc2cccc(F)c2)CCCCCCN1	i
CCOc1ccc(CN2C(=O)c3cc4sccc4n3CC2(C)C(=O)NC2CCCCC2C)cc1 (centres undefined)	i
Cn1c2c(c3ccccc31)C(C(=O)NCc1ccc(F)cc1)N(c1ccc(Cl)cc1)C(=O)CS2 (centres undefined)	i
CCCn1c(=O)c2ccc(C(=O)NC(C)C)cc2n2c(SCC(=O)Nc3cccc(F)c3)nnc12	i
CC(C)n1c(=O)c2ccc(C(=O)NC3CCCC3)cc2n2c(=O)n(Cc3c(F)cccc3Cl)nc12	i
Cc1cc(S(=O)(=O)NCCN2CCOCC2)ccc1Cl	i
CCN1CCN(c2ccc(Nc3ccc(-c4ccc(C(N)=O)cc4)n4ncnc34)cc2)CC1	+
CCOC(=O)CNC(=O)N1Cc2c(sc3c2CCCC3)-n2cccc2C1C(C)C (centres undefined)	i
Cc1cccc(NC(=O)Cn2c(=O)oc3cc(S(=O)(=O)NCc4ccccc4)ccc32)c1	i
Cn1c(=O)c2ccc(C(=O)NC3CCCC3)cc2n2c(=O)n(CC(=O)Nc3ccccc3F)nc12	i
NCC(CNc1nc(Nc2cccc(NC(=O)N3CCCC3)c2)ncc1I)C(=O)c1cccs1 (centres undefined)	+
SMILES	Methyltransferases
CC1(C(=O)NC2CCCCC2)Cc2ccccc2C(=O)N1CCc1ccccc1 (centres undefined)	i
CC(=O)c1ccc(O[C@@H]2O[C@H](CO[C@@H]3OC[C@@H](O)[C@H](O)[C@H]3O)[C@@H](O)[C@H](O)[C@H]2O)cc1	i
Cc1ccc(NC(=O)CCc2nnc3n(CCCOC(C)C)c(=O)c4ccccc4n23)cc1C	i
CCCCN1C(=O)c2cc(C(=O)Nc3ccccc3Br)nn2CC1(C)C(=O)NC1CCCC1 (centres undefined)	i
COc1ccc(CCN2C(=O)c3cc4sccc4n3CC2(C)C(=O)NC2CCCC2)cc1OC (centres undefined)	i
c1ccc2c(Oc3nc(Nc4ccc(N5CCOCC5)cc4)c4ncn(C5CCCCC5)c4n3)cccc2c1	+
O=C(Cn1c(=O)oc2cc(S(=O)(=O)N3CCCC3)ccc21)NCCc1ccccc1	i
COc1ccc(Cn2c(=O)c3ccccc3n3c(-c4ccc(NC(C)=O)cc4)nnc23)cc1	i
COc1ccccc1CNC(=O)C1c2c(n(C)c3ccccc23)SCC(=O)N1c1cccc(F)c1 (centres undefined)	i
COc1ccccc1CN1C(=O)c2cc(-c3cccs3)nn2CC1(C)C(=O)NC1CCCCCC1 (centres undefined)	i
COC(=O)c1cc2n(n1)CC(C)(C(=O)NC1CCCCCC1)N(Cc1ccccc1)C2=O (centres undefined)	i
CCOc1ccccc1CN1C(=O)c2cc3ccc(OC)cc3n2CC1(C)C(=O)NC1CCCCC1 (centres undefined)	i
COc1ccccc1CNc1nc2c(-c3cccc(C)c3)nnn2c2ccccc12	i
